From PubChem BioAssay
hcDAF-12 act – activators of H. contortus DAF-12 nuclear receptor | hit rate 1.4% among 370,000 | HEK293 hcDAF-12 lit1-tk-luc reporter, luminescence; 0% DMSO, 100% Δ7-dafachronic acid | activation, % at 6.8 µM;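 active means activation above the mean of all tested compounds plus 3 SD, cut at about 5.5% in these data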;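 further: 100% = response to 3 µM Δ7-dafachronic acid high control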
DAX1 inh-1 – NR0B1 (DAX1) inhibition; AID 504766; HEK293 Gal4-DAX1 luciferase reporter, luminescence; inhibition, % at 6.75 µM; P51843; hit rate 0.99% among 340,000;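 active means inhibition above the mean over all tested compounds plus 3 SD, cut at about 4.2% in these data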;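 further: 0% = DAX1-transfected cells with DMSO and 100% = empty-vector control cells with DMSO; inhibition shows as a rise in luminescence from relieved DAX1 repression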
hgDAF-12 ag – agonists of H. glycines DAF-12 nuclear receptor | AID 687014 | HEK293 GAL4-hgDAF12 UAS-luciferase reporter, agonist luminescence; normalized to butyrate control | activation, % at 6.8 µM | hit rate 1.8% among 370,000;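 active means activation above a cutoff set at the mean of all screened compounds plus 3 SD, cut at about 10% in these data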;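 further: 0% = DMSO wells and 100% = sodium butyrate wells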
SMARCA2 act – increases SMARCA2 function in MMTV reporter cells. activation, % at 9.1 µM. MG213 cells, MMTV-luciferase reporter, dexamethasone, overnight. hit rate 1% among 370,000; in the data active means activation above about 7.8%;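 further: 0% = vehicle wells and 100% = reference activator wells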
DAX1 inh-2 – inhibitors of DAX1 repression of SF-1 activated StAR promoter; HEK293T StAR-luciferase reporter, SF-1/DAX-1 repression relief; inhibition, % at 6.8 µM; hit rate 1.1% among 370,000; AID 652010;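 active means inhibition above the mean over all tested compounds plus 3 SD, cut at about 3.6% in these data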;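 further: 0% = DAX-1 cells with DMSO and 100% = cells lacking DAX-1 with DMSO; higher inhibition means more luminescence from relief of DAX-1 repression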
ssDAF12 agonist – S. stercoralis DAF-12 activation, primary screen; activation, % at 6.8 µM; HEK293 ssDAF-12/GRIP1 lit1-tk-luc reporter, luminescence; % of 3 µM dafachronic acid response; AID 652126; hit rate 1% among 370,000;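 active means activation above the mean over all tested compounds plus 3 SD, cut at about 0.9% in these data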;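 further: 0% = DMSO-only wells and 100% = 3 µM delta7-dafachronic acid wells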
LXR ag – LXR-beta agonism as hcDAF-12 counter-screen; shares compounds with hcDAF-12 act; HEK293 Gal4-LXR tk-luc reporter, luminescence, 24 h; normalized: DMSO 0%, positive control 100%; activation, % at 6.8 µM; 3,400 tested, under 10 active;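 active means mean percent activation of the reporter above a cutoff set as the average over tested compounds plus their standard deviation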
Target sequence (P55055 whole entry, looked up, the tested form may be a part): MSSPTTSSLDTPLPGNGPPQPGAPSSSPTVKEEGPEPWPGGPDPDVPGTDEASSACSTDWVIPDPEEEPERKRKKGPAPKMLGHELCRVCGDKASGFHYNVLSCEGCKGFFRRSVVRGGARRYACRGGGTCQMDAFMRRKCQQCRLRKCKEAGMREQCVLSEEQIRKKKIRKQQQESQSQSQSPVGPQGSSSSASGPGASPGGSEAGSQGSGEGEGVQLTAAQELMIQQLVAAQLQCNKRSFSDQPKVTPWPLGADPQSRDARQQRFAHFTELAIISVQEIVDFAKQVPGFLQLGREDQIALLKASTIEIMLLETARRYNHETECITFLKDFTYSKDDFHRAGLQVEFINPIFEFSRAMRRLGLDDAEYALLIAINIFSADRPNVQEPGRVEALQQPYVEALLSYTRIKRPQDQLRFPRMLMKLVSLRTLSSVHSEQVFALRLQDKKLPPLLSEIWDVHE
hcDAF12 conf – hcDAF-12 agonism, confirmation assay. hit rate 61% among 3,400. AID 743032. activation, % at 6.8 µM. shares compounds with hcDAF-12 act. HEK293 hcDAF-12 lit1-tk-luc reporter, luminescence; % of Δ7-dafachronic acid response;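 active means mean activation across triplicate tests above the threshold derived from the earlier primary screen, cut at about 5.5% in these data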;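 further: 0% = DMSO only wells and 100% = 3 µM Δ7-dafachronic acid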
Numbers without * were called inactive; nt = not tested or not shown. Rows were chosen to be rich in hits. Some 4.8% of all compounds tested hit in one or more screens of this group.

SMILES	hcDAF-12 act	DAX1 inh-1	hgDAF-12 ag	SMARCA2 act	DAX1 inh-2	ssDAF12 agonist	LXR ag	hcDAF12 conf
O=c1cc[nH]c2c(Cl)cccc12	7.2*	1	4	-1	1	0	0	5.7*
COc1ccccc1C(=O)NC1CCCCN(Cc2ccc(OC(F)(F)F)cc2)C1=O (stereo unspecified)	-1	nt	4	-3	-1	-1	nt	nt
CN(C)C(=O)NCCCC#Cc1ccccc1	0	nt	-2	-3	-1	-2	nt	nt
O=C(NN=Cc1ccc(O)cc1)c1cc(-c2ccc(Cl)cc2)n[nH]1	-3	nt	0	-1	0	-2	nt	nt
NS(=O)(=O)c1ccc(N=NN2CCCCC2)cc1	1	1	6	3	1	0	nt	nt
Oc1oc(-c2ccccc2)nc1C=Nc1cccc2ccccc12	12*	0	3	0	-1	0	0	5
Cc1ccc(C2c3[nH]c4ccccc4c3C[C@H]3C(=O)N(c4ccccc4C(=O)N4CCC[C@@H]4C(=O)O)C(=O)N23)cc1 (stereo partly specified)	10*	2	4	5	2	0	0	6
O=[N+]([O-])c1ccc(-c2csc(Nc3ccccc3)[n+]2Cc2ccccc2)cc1	3	1	6	1	-1	-1	nt	nt
COc1cccc(-c2cn3nc4c(nc3n2)CCCC4)c1	nt	-1	nt	nt	nt	nt	nt	nt
COc1ccccc1C(=O)Nc1nnc(C)s1	2	1	6	6	1	-1	nt	nt
COc1ccc(Cc2c(-c3ccc(C)cc3)nc3cc(C)c(Br)c(C)n23)c(C)c1	11*	nt	11*	4	3	2.1*	0	6.1*
COc1cc(/C=N/Nc2ccc3ccccc3c2)ccc1OC(=O)c1ccco1	6.8*	1	5	3	0	0	0	7.5*
Cc1ccccc1S(=O)(=O)N1CCCc2nc(-c3ccc(Br)cc3)ccc21	0	nt	0	-2	0	-1	nt	nt
CC1(C)CC(=O)C=C(Nc2ccccc2NC(=O)c2cccc(F)c2F)C1	0	nt	2	-3	-1	-1	nt	nt
CN(C(=O)[C@@H](Cc1ccccc1)NC(=O)[C@H]1O[C@@H](n2ccc(=O)[nH]c2=O)[C@H](O)[C@@H]1O)C1CCCCC1	0	nt	5	-5	0	0	nt	nt
C[C@H]1[C@@H](OC(=O)Nc2ccc(C(F)(F)F)cc2)CC[C@@]23CCCN2C(=O)CCC[C@@H]13	-2	nt	1	nt	nt	-1	nt	nt
Cc1cc(C(=O)NN=Cc2cccc(O)c2)n[nH]1	1	nt	4	-3	1	-1	nt	nt
Cn1c(SCC(=O)Nc2cccc(F)c2)nc2c([nH]c3ccccc32)c1=O	6.7*	0	3	-3	0	0	0	4
Cc1cc(N=O)no1	-2	nt	6	-1	2	-1	nt	nt
Clc1cccc(Cc2c(-c3ccccc3)nc3c4ccccc4ccn23)c1	0	nt	0	5	1	0	nt	nt
c1ccc(Nc2nc(N3CCOCC3)nc(N3CCOCC3)n2)cc1	-3	-1	-1	2	-1	-2	nt	nt
CSc1ccc(C2NN=C(c3ccccc3)S2)cc1 (stereo unspecified)	12*	nt	15*	1	4	2.3*	2	14*
CC(=O)/C=C/c1ccc2ccccc2n1	8.2*	-1	2	3	-2	-1	0	1
N/C(CS(=O)(=O)c1ccccn1)=N\OC(=O)c1ccc(Cl)cc1	4	1	3	0	0	0	nt	nt
CN(C)c1cccc(/C=C(\C#N)c2ccccc2)c1	7.1*	0	19*	4	-1	1.2*	2	9.0*
SMILES	hcDAF-12 act	DAX1 inh-1	hgDAF-12 ag	SMARCA2 act	DAX1 inh-2	ssDAF12 agonist	LXR ag	hcDAF12 conf
COC(=O)c1cn(-c2ccc3c(c2)[C@@]2(CC(=O)N(C)C2c2ccccc2)C(=O)N3CC(C)C)nn1 (stereo partly specified)	-1	nt	0	0	0	-1	nt	nt
O=C(O)c1ccccc1-c1noc(-c2ccccc2F)n1	7.3*	nt	12*	nt	nt	0	1	5
CC(C)[C@@H]1NC(=O)[C@H]2C[C@@]3(c4ccccc4)c4ccccc4N[C@H]3N2C1=O	2	nt	-1	-2	-1	-1	nt	nt
Cc1ccc(NC(=O)C2COc3ccccc3O2)cc1 (stereo unspecified)	6.6*	2	12*	4	2	0	1	7.7*
O=C(c1cccs1)c1ccc(-c2cccs2)s1	14*	-1	17*	7	3	2.1*	2	14*
Cc1ccc(NC(=O)OC2CC3CC2[C@H]2CCCCN2[C@H]3C)cc1 (stereo partly specified)	-2	nt	4	-2	-1	0	nt	nt
N#Cc1ccc(S(=O)(=O)N2CCCc3nc(-c4ccccc4)ccc32)cc1	0	nt	2	-1	-1	1	nt	nt
O=C1NC(=O)C(CC(=O)N(Cc2cccs2)C2(C(=O)NC3CCCC3)CCCCC2)N1 (stereo unspecified)	8.7*	-1	-1	2	0	-1	0	0
Cc1cc(C)nc(SCC(=O)OCC(=O)Nc2nc3ccccc3s2)n1	8.5*	-1	4	6	0	0	0	6.5*
O=C(C1CCCN1S(=O)(=O)c1ccccc1[N+](=O)[O-])N1CCN(c2ccccc2)CC1 (stereo unspecified)	-1	nt	-1	-5	0	0	nt	nt
CN(C(=O)CCn1nnc(-c2cccs2)n1)C1CCCCC1	1	nt	2	4	0	-1	nt	nt
Cc1cccc(NC(=O)c2c(O)c3ccccc3n(C)c2=O)c1	7.5*	1	5	5	1	1.1*	1	12*
O=C(NC1CCCCC1)c1ccc2c(c1)OCO2	8.3*	0	8	7	1	0	0	4
O=S1(=O)CC2c3ccc(F)cc3CN2CN1CCc1ccccc1 (stereo unspecified)	0	nt	3	-3	-1	0	nt	nt
COc1ccccc1N(Cc1ccccc1)S(=O)(=O)c1cccc(C(=O)Nc2ccc(C(C)=O)cc2)c1	12*	1	8	6	1	0	0	3
O=C(c1ccc(Cl)cc1)N1CCCCC(Sc2nnc(-c3ccc4c(c3)OCO4)o2)C1=O (stereo unspecified)	6.9*	-2	10*	4	4.2*	1	0	2
Cc1ccc(-c2cc(-c3ccccc3)c(C#N)c(N)n2)o1	-1	-1	-1	-1	-1	-1	nt	nt
